Seven molecules from PubChem BioAssay (NCATS) can be followed below.

Experiment [1] addresses Lysosomal acid glucosylceramidase (Homo sapiens) (UniProt P04062). Description: Glucocerebrosidase-p2 (AID 348; in the data active = potency below about 10 µM; note: potency is the fitted concentration of half-maximal effect). The following applies: purified GBA, blue fluorogenic substrate, 40 min. The gist of the method:
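Compounds titrated from 0.6 nM upwards against 0.2 nM enzyme in pH 5.9 citric acid/KH2PO4, taurocholate, tween-20; blue fluorogenic substrate 80 uM, 40 min room temperature, stopped and read Ex 365/Em 440 for AC50.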

The nature of experiment [2]: AP1 Signaling Pathway (AID 357). Note: % is set by controls: 0 for no effect and ±100 for the full control effect. The following applies: ME-180 AP-1-bla reporter, EGF-induced, beta-lactamase ratio, 5 h; at 7.69 µM (top of the series) unless noted. The gist of the method:
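ME-180 cells with beta-lactamase reporter under AP-1 response element, stimulated with EC50 EGF; compounds tested in titration series, 5 h at 37 °C. CCF4 substrate added 2.5 h at room temperature; 460/530 nm emission ratio gave %activity and AC50.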

Experiment [3] concerns the target Cytochrome P450 1A2 (Homo sapiens) (UniProt P05177). Briefly: p450-cyp1a2 (AID 410; calls by dose curve; note: potency is the fitted concentration of half-maximal effect;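 for activity change, negative = inhibition: -100% = full effect of reference inhibitor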). The note with it: recombinant CYP1A2, luciferin-ME demethylation, luminescence; series mostly up to 57 µM. The gist of the method: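 Human CYP1A2 (20nM) demethylated Luciferin-ME at its Km (100uM) in 100mM KPO4. After 10 min compound preincubation, NADPH regeneration ran the reaction 60 min at room temperature. Luciferin was read by luminescence, normalized to 57 uM furafylline.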

Experiment [4] in a line: NFAT Signaling Pathway (AID 444).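 Note: carbachol stimulus at about its EC50 of 1 µM final; % is set by controls: 0 for no effect and ±100 for the full control effect.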 The note with it: Jurkat NFAT-bla M1, carbachol, beta-lactamase ratio, 5 h; at 7.69 µM (top of the series) unless noted. The gist of the method:
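Jurkat cells with NFAT-driven β-lactamase reporter and co-expressed M1 receptor, stimulated with carbachol (final 1 uM, ~EC50), compound titration, 5 h at 37 °C. CCF4 loaded 1 h at RT; 460/530 nm ratio gave %activity and AC50.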

The nature of experiment [5]: Stat Signaling Pathway (AID 446).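 Note: ME-180 cervical cancer cells given 40 pM IL-6 alongside compound; SIE-controlled beta-lactamase reporter measured as 460/530 nm FRET emission ratio; % is set by controls: 0 for no effect and ±100 for the full control effect.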 The note with it: ME-180 SIE beta-lactamase reporter, IL-6 stimulated, 5 h; at 7.69 µM (top of the series) unless noted. The gist of the method: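 Screening format detects activators and inhibitors alike: ME-180 SIE-bla cells stimulated at 40 pM IL-6 for 5 hrs with compound, then dual-emission beta-lactamase read at 405 nm excitation.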

Experiment [6] addresses Glucocorticoid receptor (Homo sapiens) (UniProt P04150). Description: GR-EFC Redistribution (AID 451; calls by dose curve; note: potency is the fitted concentration of half-maximal effect). The following applies: CHO-K1 GR-EFC translocation, beta-gal luminescence, 2 h. The gist of the method: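 CHO-K1 cells expressing nuclear EA and GR-ED fragments of b-gal; compounds titrated up to 46 uM final, 2 h at 37 C. GR nuclear translocation read as complemented b-gal luminescence after 1 h RT detection.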

Experiment [7] deals with Mitogen-activated protein kinase 10 (Mus musculus) (UniProt Q61831). Description: JNK3 AlphaScreen Assay (AID 530).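 Note: kinase came from lysate of stimulated human HepG2 cells; signal reports phosphorylation of biotinylated GST-cJun 1-79 at Ser73 with 10 µM ATP; % is set by controls: 0 for no effect and ±100 for the full control effect.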 The note with it: JNK3 lysate, c-Jun phosphorylation; series mostly up to 57.1 µM. An outline of the steps: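 qHTS format: compounds tested as titrations against IL-1beta/TNF-alpha-activated HepG2 lysate JNK3 with biotin-GST-cJun substrate and 10 uM ATP at room temperature. Loss of anti-phospho-cJun AlphaScreen signal indicates inhibition.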

In experiment [8] the target is 3',5'-cyclic-AMP phosphodiesterase 4B (Homo sapiens) (UniProt Q07343). Briefly: qHTS Assay for Inhibitors of PDE-IV (AID 607; active = well fitted activation curve with a large enough effect in the main read-out, with a control signal flat, not every such curve was filed as active; note: % of control where 0% means no effect). The following applies: HEK293 ACTOne CNG channel cells, membrane potential fluorescence; series mostly up to 22.9 µM. The gist of the method: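 The readout is membrane depolarisation from a cAMP-sensing CNG channel, detected with a potential dye at ex 535/em 590. Cells were HEK293-derived (endogenous PDE-IV) at 1000 cells/well, titrated up to 22.9 uM final.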
3',5'-cyclic-AMP phosphodiesterase 4B (Homo sapiens), sequence (Q07343 whole entry, looked up): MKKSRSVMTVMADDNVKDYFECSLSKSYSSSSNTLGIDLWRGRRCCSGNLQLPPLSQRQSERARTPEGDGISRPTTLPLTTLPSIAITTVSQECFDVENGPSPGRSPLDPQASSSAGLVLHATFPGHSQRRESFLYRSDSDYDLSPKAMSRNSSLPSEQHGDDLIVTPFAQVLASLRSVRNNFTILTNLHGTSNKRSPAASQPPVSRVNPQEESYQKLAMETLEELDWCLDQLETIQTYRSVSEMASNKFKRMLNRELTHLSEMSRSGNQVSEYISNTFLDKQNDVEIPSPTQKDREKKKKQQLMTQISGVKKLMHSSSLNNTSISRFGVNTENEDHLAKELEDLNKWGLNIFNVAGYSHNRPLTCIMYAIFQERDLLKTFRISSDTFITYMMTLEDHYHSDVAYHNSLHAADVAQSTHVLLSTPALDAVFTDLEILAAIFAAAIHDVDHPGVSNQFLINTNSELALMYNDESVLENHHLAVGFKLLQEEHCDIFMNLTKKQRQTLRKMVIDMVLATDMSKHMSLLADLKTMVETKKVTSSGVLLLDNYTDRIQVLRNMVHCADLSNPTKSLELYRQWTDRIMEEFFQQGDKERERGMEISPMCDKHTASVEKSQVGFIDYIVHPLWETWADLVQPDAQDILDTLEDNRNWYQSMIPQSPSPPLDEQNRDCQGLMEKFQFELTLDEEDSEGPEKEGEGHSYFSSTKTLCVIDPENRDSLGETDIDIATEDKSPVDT
Background: Quantitative high-throughput screening tests each substance at several concentrations.

Experiment [9] is described as follows: qHTS Assay for Lipid Storage Modulators (AID 1519; calls by dose curve). The following applies: Drosophila S3 cells, BODIPY lipid droplet/cell ratio, laser cytometry, cells loaded with oleic acid; for activity change, negative = inhibition: at 57.5 µM (top of the series). The gist of the method: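 Cells seeded at 5,000 per well were treated with compounds over a concentration series and loaded with oleic acid (400 uM, as added). Lipid droplet fluorescence (488 nm excitation, 500-530 nm channel) was read by laser-scanning cytometry and normalized to 20 uM Triacsin C.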

Experiment [10] in a line: Primary qHTS for small molecule stabilizers of the endoplasmic reticulum resident proteome: Secreted ER Calcium Modulated Protein (SERCaMP) assay (AID 1508630; active = well fitted inhibition curve with a large enough effect; note: % is set by controls: 0 for no effect and ±100 for the full control effect). The note with it: SH-SY5Y GLuc-SERCaMP (Gaussia luciferase released on ER calcium loss) secretion, thapsigargin, luminescence; series mostly up to 38.4 µM. The gist of the method:
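GLuc-SERCaMP-expressing SH-SY5Y cells, pretreated 16 h with compound, are challenged with thapsigargin to empty ER calcium stores; after 4 h, coelenterazine is added directly to the medium and luminescence is imaged.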

Setting [11] is: measured here: cell count channel max response.
[12] abbreviates: measured here: lipid channel max response.

Records with an inconclusive call do not appear. Activity calls are given as the source filed them. Unless noted, calls come from the whole dose curve; as a rule, active = well fitted curve in either direction with a large enough effect (not every such curve was filed as active); inconclusive = small, poorly fitted or top-dose-only effect, or another doubt; inactive = flat fitted curve, though single readings scatter.

Lysosomal acid glucosylceramidase (Homo sapiens), sequence (P04062 whole entry, looked up): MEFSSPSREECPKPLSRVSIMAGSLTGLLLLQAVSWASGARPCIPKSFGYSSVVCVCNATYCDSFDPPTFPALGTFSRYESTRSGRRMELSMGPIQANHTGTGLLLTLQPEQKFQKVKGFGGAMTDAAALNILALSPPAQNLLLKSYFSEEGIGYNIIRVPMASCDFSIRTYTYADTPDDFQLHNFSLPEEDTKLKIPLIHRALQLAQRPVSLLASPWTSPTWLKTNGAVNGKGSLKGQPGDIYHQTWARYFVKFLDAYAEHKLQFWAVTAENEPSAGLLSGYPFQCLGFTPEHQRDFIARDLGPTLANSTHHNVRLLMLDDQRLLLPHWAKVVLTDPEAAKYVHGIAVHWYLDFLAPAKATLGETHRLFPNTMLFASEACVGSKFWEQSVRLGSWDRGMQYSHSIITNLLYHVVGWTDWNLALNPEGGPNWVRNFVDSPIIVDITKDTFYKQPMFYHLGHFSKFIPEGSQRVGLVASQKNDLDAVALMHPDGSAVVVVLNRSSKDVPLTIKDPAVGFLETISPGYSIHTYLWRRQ
Cytochrome P450 1A2 (Homo sapiens), sequence (P05177 whole entry, looked up): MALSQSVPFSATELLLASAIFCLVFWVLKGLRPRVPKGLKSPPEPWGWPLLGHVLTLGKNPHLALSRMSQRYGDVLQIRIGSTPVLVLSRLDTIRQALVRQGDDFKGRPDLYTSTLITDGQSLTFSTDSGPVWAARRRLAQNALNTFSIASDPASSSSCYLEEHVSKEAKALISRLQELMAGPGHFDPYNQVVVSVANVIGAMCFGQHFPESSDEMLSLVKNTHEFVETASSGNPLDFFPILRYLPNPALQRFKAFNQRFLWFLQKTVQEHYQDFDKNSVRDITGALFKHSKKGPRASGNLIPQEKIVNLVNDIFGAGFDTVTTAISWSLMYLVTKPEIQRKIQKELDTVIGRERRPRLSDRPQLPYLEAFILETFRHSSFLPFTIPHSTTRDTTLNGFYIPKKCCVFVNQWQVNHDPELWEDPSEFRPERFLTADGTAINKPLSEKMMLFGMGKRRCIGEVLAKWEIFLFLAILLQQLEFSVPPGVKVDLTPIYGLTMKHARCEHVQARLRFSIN
Glucocorticoid receptor (Homo sapiens), sequence (P04150 whole entry, looked up, the tested form may be a part): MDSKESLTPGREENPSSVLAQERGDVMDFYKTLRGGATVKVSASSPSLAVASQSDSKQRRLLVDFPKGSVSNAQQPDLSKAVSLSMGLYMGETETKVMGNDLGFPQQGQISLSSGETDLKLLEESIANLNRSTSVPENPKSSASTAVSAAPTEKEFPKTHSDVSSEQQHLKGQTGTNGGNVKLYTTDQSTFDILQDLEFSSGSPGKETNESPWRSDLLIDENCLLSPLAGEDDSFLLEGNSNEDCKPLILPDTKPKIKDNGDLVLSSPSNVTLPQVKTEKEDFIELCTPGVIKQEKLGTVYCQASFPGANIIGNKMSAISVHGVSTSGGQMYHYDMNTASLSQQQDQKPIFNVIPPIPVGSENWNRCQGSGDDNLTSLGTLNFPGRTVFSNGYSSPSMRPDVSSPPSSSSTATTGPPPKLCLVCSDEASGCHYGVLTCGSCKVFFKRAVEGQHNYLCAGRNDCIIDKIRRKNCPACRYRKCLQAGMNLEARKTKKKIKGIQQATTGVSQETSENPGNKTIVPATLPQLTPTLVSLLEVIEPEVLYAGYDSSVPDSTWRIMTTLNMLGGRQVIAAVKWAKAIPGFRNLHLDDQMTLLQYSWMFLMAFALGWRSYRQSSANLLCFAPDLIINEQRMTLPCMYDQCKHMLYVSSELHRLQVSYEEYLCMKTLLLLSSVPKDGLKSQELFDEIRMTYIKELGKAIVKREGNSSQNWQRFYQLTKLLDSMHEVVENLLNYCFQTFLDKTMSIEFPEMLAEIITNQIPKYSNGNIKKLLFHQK

As for `CC(C)CN1CCC2(CC1)CCN(C(=O)c1csnn1)CC2`, the Potency is > 11.4 µM (inactive) in [1] and > 46 µM (inactive) in experiment [6]. The activity change, negative = inhibition in [2] was -3.75% (inactive); in [4], -21.7% (inactive); in experiment [9], -1.92% (inactive). Further, the Potency result in experiment [3], in experiment [8] and in experiment [10] was “inactive” in each case. The activity, negative = inhibition in experiment [5] was -16.4% (inactive). The outcome in experiment [7] was inactive. In addition, the results for the max response in experiment [9] (setting [11]) and in [9] (setting [12]) were -3.14% and -1.99%, respectively.

Turning to `COC(=O)N1CCC2(CCN(C(=O)Nc3ccccc3)CC2)CC1`, the values for the Potency in [1] and in experiment [6] were > 11.4 µM (inactive) and > 46 µM (inactive), respectively. For the same molecule, the activity change, negative = inhibition was -4.41% (inactive) in experiment [2], 4.8% (inactive) in experiment [4] and 5.74% (inactive) in experiment [9]. The Potency result in experiment [3], in experiment [8] and in [10] was “inactive” throughout. For the same molecule, the activity, negative = inhibition in experiment [5] was 0.0402% (inactive). In experiment [7], the result was inactive. In addition, the max response in [9] (setting [11]) was 8.07%; in [9] (setting [12]) it was 17.4%.

For `O=C(Nc1cccc(F)c1)N1CC2(CCN(C(=O)c3csnn3)CC2)C1`, the Potency in [1] was > 11.4 µM (inactive); in experiment [6], > 46 µM (inactive). The activity change, negative = inhibition in experiment [2] is -24.7% (inactive); in experiment [4], 16.8% (inactive); in experiment [9], 5.27% (inactive). The Potency result in experiment [3], in experiment [8] and in experiment [10] was “inactive” in each case. The activity, negative = inhibition in experiment [5] is -8.23% (inactive). Also, in [7], the outcome was inactive. Also, the values for the max response in experiment [9] (setting [11]) and in [9] (setting [12]) were 2.11% and 8.72%, respectively.

As for `CC(C)NC(=O)N1CCC2(CC1)CCN(S(C)(=O)=O)CC2`, the Potency in experiment [1] is > 11.4 µM (inactive); in [6], > 46 µM (inactive). Moreover, the activity change, negative = inhibition in experiment [2] is -12.4% (inactive); in [4], 6.9% (inactive); in experiment [9], -0.0632% (inactive). The Potency result in experiment [3], in experiment [8] and in [10] was “inactive” throughout. Also, the activity, negative = inhibition in experiment [5] is 4.06% (inactive). In experiment [7], the call was inactive. For the same molecule, the max response was found to be 6.33% in experiment [9] (setting [11]) and 5.94% in experiment [9] (setting [12]).

As for `O=C(c1csnn1)N1CCC2(CC1)CN(c1ccncc1)C2`, the Potency was > 11.4 µM (inactive) in [1] and > 46 µM (inactive) in [6]. The activity change, negative = inhibition in experiment [2] is -12.4% (inactive); in experiment [4], -12.8% (inactive); in experiment [9], 0.619% (inactive). The Potency entry in experiment [3], in experiment [8] and in [10] was “inactive” in each case. The activity, negative = inhibition in experiment [5] was -7.18% (inactive). For the same molecule, the molecule was called inactive in experiment [7]. Moreover, the max response came to 4.32% in experiment [9] (setting [11]) and 5.47% in experiment [9] (setting [12]).

Take `COc1ccc(NC(=O)N2CCC3(CC2)CCN(C(=O)c2cnccn2)CC3)cc1`: the Potency in experiment [1] is > 11.4 µM (inactive); in [3] it was 10 µM (active); in experiment [6] it was > 46 µM (inactive). The activity change, negative = inhibition in [2] is -11.1% (inactive); in experiment [4], 9.86% (inactive); in experiment [9], 7.44% (inactive). For the same molecule, in experiment [5], the activity, negative = inhibition is 0.353% (inactive). Besides, the outcome in experiment [7] was inactive. Besides, the Potency entry in [8] and in experiment [10] was “inactive” throughout. The max response in experiment [9] (setting [11]) amounted to 7.1%; in experiment [9] (setting [12]), 18.9%.

Regarding `O=C(c1cnccn1)N1CCC2(CCN(Cc3nccs3)CC2)CC1`, the Potency in experiment [1] is > 11.4 µM (inactive); in experiment [6] it was > 46 µM (inactive). The activity change, negative = inhibition in experiment [2] is 2.79% (inactive); in experiment [4], 9.93% (inactive); in experiment [9], 2.95% (inactive). Further, the Potency entry in experiment [3], in [8] and in [10] was “inactive” in each case. The activity, negative = inhibition in experiment [5] is 3.3% (inactive). For the same molecule, the molecule was classed as inactive in experiment [7]. For the same molecule, the max response in experiment [9] (setting [11]) was -0.576%; in experiment [9] (setting [12]), 4.52%.
